A number with no mark means an inactive call. Inconclusive results are not listed. Active and inactive are the calls of the source. Unless noted, calls follow the shape of the dose curve; as a rule, active = well fitted curve in the direction sought with a large enough effect; inconclusive = small, poorly fitted or top-dose-only effect, or another doubt; inactive = no such curve, though single readings can be large; an effect the other way counts as inactive or inconclusive. Some results are limits rather than exact numbers.

From PubChem BioAssay (NCATS) come the findings set out here.

For experiment [1], the target named is Lysosomal acid glucosylceramidase (Homo sapiens) (UniProt P04062). As to the kind of experiment: Glucocerebrosidase-p2 (AID 348; in the data active = potency below about 10 µM; also: potency is read from the fitted curve at half-maximal effect). The following applies: purified GBA, blue fluorogenic substrate, 40 min. The essentials: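 Normal human glucocerebrosidase (0.2 nM) with blue fluorogenic substrate (80 uM final) in citrate/phosphate pH 5.9 with 10mM sodium taurocholate, 0.01% tween-20; 40 min RT, NaOH/glycine stop; fluorescence Ex 365/Em 440; AC50 from a titration from 0.6 nM upwards.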

Experiment [2] can be described thus: AP1 Signaling Pathway (AID 357; active = well fitted curve in either direction with a large enough effect, not every such curve was filed as active;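 also: ME-180 reporter cells stimulated with EGF at its EC50 level; % is scaled to controls: 0 for no effect and ±100 for the full control effect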). The following applies: ME-180 AP-1-bla reporter, EGF-induced, beta-lactamase ratio, 5 h; at 7.69 µM (top of the series) unless noted. The essentials: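 Beta-lactamase reporter under AP-1 response element, ME-180 background. Stimulus: EC50 EGF. Compound exposure 5 h, 37 °C. Detection: CCF4, 2.5 h RT, 460/530 nm. Values: AC50 from titration.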

Experiment [3] addresses Cytochrome P450 1A2 (Homo sapiens) (UniProt P05177). As to the kind of experiment: p450-cyp1a2 (AID 410; calls by dose curve; also: potency is read from the fitted curve at half-maximal effect;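 as to activity change, negative = inhibition: -100% = full effect of reference inhibitor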). The following applies: recombinant CYP1A2, luciferin-ME demethylation, luminescence; series mostly up to 57 µM. The essentials: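 Read-out is luminescence from luciferin produced by CYP1A2 demethylation of Luciferin-ME (100uM, at Km). Detection reagent stopped the 60 min NADPH-dependent reaction; signals were normalized to 57 uM furafylline.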

Experiment [4] in a line: NFAT Signaling Pathway (AID 444; active = well fitted curve in either direction with a large enough effect, not every such curve was filed as active;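 also: carbachol stimulus at about its EC50 of 1 µM final; % is scaled to controls: 0 for no effect and ±100 for the full control effect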). The following applies: Jurkat NFAT-bla M1, carbachol, beta-lactamase ratio, 5 h; at 7.69 µM (top of the series) unless noted. The gist of the method:
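Read-out: CCF4 FRET ratio (460 nm/530 nm) after 1 h RT dye loading, used for %activity and AC50 from titration series. Cells: Jurkat NFAT-β-lactamase/M1 line, treated with compound plus 1 uM carbachol for 5 h, 37 °C.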

Experiment [5] is described as follows: Stat Signaling Pathway (AID 446; active = well fitted curve in either direction with a large enough effect, not every such curve was filed as active;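 also: ME-180 cervical cancer cells given 40 pM IL-6 alongside compound; SIE-controlled beta-lactamase reporter measured as 460/530 nm FRET emission ratio; % is scaled to controls: 0 for no effect and ±100 for the full control effect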). To be noted: ME-180 (cervical carcinoma) SIE beta-lactamase reporter, IL-6 stimulated, 5 h; at 7.69 µM (top of the series) unless noted. The essentials: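 Compound effects on IL-6-induced STAT reporter activity were measured in ME-180 cells. After overnight culture, cells were co-treated with 40 pM IL-6 for 5 hrs before beta-lactamase substrate loading at room temperature.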

For experiment [6], the target named is Glucocorticoid receptor (Homo sapiens) (UniProt P04150). As to the kind of experiment: GR-GFP Redistribution (AID 450;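 active = compounds whose dose series gives a full or clear partial fitted curve of increased nuclear translocation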; also: potency is read from the fitted curve at half-maximal effect). To be noted: U2OS GR-GFP nuclear translocation, laser cytometry, 2 h.
Experiment [7] has the same target. As to the kind of experiment: GR-EFC Redistribution (AID 451; calls by dose curve; also: potency is read from the fitted curve at half-maximal effect). The following applies: CHO-K1 GR-EFC translocation, beta-gal luminescence, 2 h. The gist of the method: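 Translocation of GR-ED fusion to nuclear EA restores b-gal, read by luminescence after 1 h room-temperature detection. Engineered CHO-K1 biosensor cells, 1,000/well, exposed 2 h at 37 C to titrations up to 46 uM final.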

The target of experiment [8] is Mitogen-activated protein kinase 10 (Mus musculus) (UniProt Q61831). As to the kind of experiment: JNK3 AlphaScreen Assay (AID 530; active = well fitted curve in either direction with a large enough effect, not every such curve was filed as active;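 also: kinase came from lysate of stimulated human HepG2 cells; signal reports phosphorylation of biotinylated GST-cJun 1-79 at Ser73 with 10 µM ATP; % is scaled to controls: 0 for no effect and ±100 for the full control effect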). The following applies: JNK3 lysate, c-Jun phosphorylation; series mostly up to 57.1 µM. The essentials:
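Kinase buffer: 20 mM Tris-HCl pH 7.6, 10 mM MgCl2, 1 mM DTT, 0.1 mM Na3VO4, 0.01% Tween-20; ATP 10 uM. Substrate biotin-GST-cJun(1-79), enzyme from activated HepG2 lysates. Detection by Ser73 phospho-antibody AlphaScreen.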
For orientation: In Alpha technology, singlet oxygen from a donor bead excites a nearby acceptor bead.

Experiment [9] concerns the target 3',5'-cyclic-AMP phosphodiesterase 4B (Homo sapiens) (UniProt Q07343). As to the kind of experiment: qHTS Assay for Inhibitors of PDE-IV (AID 607; active = well fitted activation curve with a large enough effect in the main read-out, with a control signal flat, not every such curve was filed as active; also: % of control where 0% means no effect). To be noted: HEK293 ACTOne CNG channel cells, membrane potential fluorescence; series mostly up to 22.9 µM. The gist of the method: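 ACTOne HEK293 cells carry a modified cAMP-gated CNG channel and express endogenous PDE4; plated 1000 cells/well, compounds up to 22.9 uM final. Membrane-potential dye fluorescence (ex 535/em 590) was read; parental cells received 10 uM forskolin + 100 uM RO 20-1724.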
Background: qHTS replaces the single test concentration by a dilution series.

In experiment [10] the target is Cytochrome P450 3A4 (Homo sapiens) (UniProt P08684). As to the kind of experiment: qHTS Assay for Activators of Cytochrome P450 3A4 (AID 885). Also: nearly all actives have a fitted effect of over 65% in size. To be noted: recombinant CYP3A4, Luciferin-PPXE luminescence, 60 min; series mostly up to 57.1 µM. The gist of the method:
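CYP3A4 activity: Luciferin-PPXE O-dealkylation, 25uM substrate, 200mM KPO4, RT throughout. Read-out is luciferase luminescence; higher values reflect activation.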

Experiment [11] is described as follows: Confirmation and Secondary Assay for Modulators of Hemoglobin Beta Chain Splicing at IVS2 654 locus (AID 910).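 Also: HeLa cells stably carrying EGFP split by mutant beta-globin IVS2-654 intron; per-well total GFP intensity by laser scanning cytometry after 2-day treatment; % of control where 0% means no effect.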 The following applies: HeLa EGFP-654 splicing reporter, GFP fluorescence, 48 h; series mostly up to 38.3 µM. The gist of the method: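 Readout: per-well total peak green fluorescence (488 nm ex, 500–520 nm em) from objects 5–250 µm, reflecting correct splicing of an EGFP-654 reporter. Compounds were applied for 2 days at 37 °C to overnight-plated HeLa EGFP-654 cells; controls were DMSO and 500 nM IVS2-654 PNA.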

In experiment [12] the target is Ubiquitin carboxyl-terminal hydrolase 1 (Homo sapiens) (UniProt O94782). As to the kind of experiment: Inhibitors of USP1/UAF1: Pilot qHTS (AID 504865).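 Also: rhodamine fluorescence freed from ubiquitin-rhodamine substrate followed over time; top concentration of the series differs between compounds; % is scaled to controls: 0 for no effect and ±100 for the full control effect; nearly all actives have a fitted effect of over 35% in size.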 To be noted: purified USP1/UAF1, Ub-rhodamine cleavage fluorescence; series mostly up to 54.9 µM. The essentials: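 Deubiquitinase activity followed as kinetic rhodamine fluorescence release from 150 nM Ub-Rho. 1 nM USP1/UAF1 with compound, after 15 min room-temperature preincubation, in HEPES pH 7.8 buffer containing TCEP, EDTA, BSA and Tween-20.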

Experiment [13] can be described thus: Primary qHTS for small molecule stabilizers of the endoplasmic reticulum resident proteome: Secreted ER Calcium Modulated Protein (SERCaMP) assay (AID 1508630). Also: % is scaled to controls: 0 for no effect and ±100 for the full control effect. The following applies: SH-SY5Y GLuc-SERCaMP (Gaussia luciferase released on ER calcium loss) secretion, thapsigargin, luminescence; series mostly up to 38.4 µM. The essentials:
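The SH-SY5Y reporter protocol was run at 3 concentrations up to 38.3 uM (primary) or 11 concentrations (follow-up): 16 h compound, 100 nM thapsigargin for 4 h, then extracellular luciferase luminescence.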

Experiment [14] has as its target Cytochrome P450 2D6 (Homo sapiens) (UniProt P10635). As to the kind of experiment: qHTS Assay for Inhibitors and Substrates of Cytochrome P450 2D6 (AID 891). Also: potency is read from the fitted curve at half-maximal effect; nearly all actives have a fitted effect of over 60% in size. To be noted: recombinant CYP2D6, luciferin-ME EGE luminescence; series mostly up to 57.1 µM. The gist of the method:
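Luminescent read-out of luciferin formed by 5 nM human CYP2D6 demethylating 30 uM Luciferin-ME EGE (Km level) over 60 min at room temperature after NADPH regeneration addition. Data normalized to full inhibition by 1.43 uM quinidine.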

For experiment [15], the target named is Cytochrome P450 3A4 (Homo sapiens) (UniProt P08684). As to the kind of experiment: qHTS Assay for Inhibitors and Substrates of Cytochrome P450 3A4 (AID 884). Also: potency is read from the fitted curve at half-maximal effect; nearly all actives have a fitted effect of over 50% in size. The following applies: recombinant CYP3A4, Luciferin-PPXE luminescence; series mostly up to 57.1 µM. The gist of the method:
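Luminescent readout of luciferin produced by CYP3A4 (20 nM) dealkylation of Luciferin-PPXE, 25 uM (its KM). NADPH-driven reaction ran 60 min at RT after 10 min compound preincubation; data scaled to 57 uM ketoconazole as 100% inhibition.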

For experiment [16], the target named is Cytochrome P450 2C19 (Homo sapiens) (UniProt P33261). As to the kind of experiment: qHTS Assay for Inhibitors and Substrates of Cytochrome P450 2C19 (AID 899). Also: potency is read from the fitted curve at half-maximal effect; nearly all actives have a fitted effect of over 60% in size. The following applies: recombinant CYP2C19, luciferin-H EGE luminescence; series mostly up to 57.1 µM. The gist of the method: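 Reactions contain 5nM enzyme, 10uM Luciferin-H EGE (KM) and 50mM KPO4; compound preincubates 10 min at 37C, NADPH regeneration starts turnover for 60 min. Luminescence after detection reagent gives activity.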

The target in experiment [17] is Dual specificity protein kinase CLK4 (Homo sapiens) (UniProt Q9HAZ1). As to the kind of experiment: qHTS Assay for Inhibitors of CDC-like Kinase 4 (ADP-FP Assay) (AID 1795).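 Also: recombinant human CLK4 phosphorylating RS repeat peptide at 1 µM ATP; % is scaled to controls: 0 for no effect and ±100 for the full control effect; nearly all actives have a fitted effect of over 60% in size.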 To be noted: Transcreener ADP fluorescence polarization; series mostly up to 50 µM. The essentials:
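Kinase activity was measured as ADP production using Transcreener orange tracer (4 nM) and ADP antibody (1 ug/mL) fluorescence polarization, with ADP calculated from a calibration curve. The 1 h reaction contained 6.25 nM Clk4, 1 uM ATP and 100 uM RS peptide at pH 7.5 with Mg2+.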

Lysosomal acid glucosylceramidase (Homo sapiens), sequence (P04062 whole entry, looked up): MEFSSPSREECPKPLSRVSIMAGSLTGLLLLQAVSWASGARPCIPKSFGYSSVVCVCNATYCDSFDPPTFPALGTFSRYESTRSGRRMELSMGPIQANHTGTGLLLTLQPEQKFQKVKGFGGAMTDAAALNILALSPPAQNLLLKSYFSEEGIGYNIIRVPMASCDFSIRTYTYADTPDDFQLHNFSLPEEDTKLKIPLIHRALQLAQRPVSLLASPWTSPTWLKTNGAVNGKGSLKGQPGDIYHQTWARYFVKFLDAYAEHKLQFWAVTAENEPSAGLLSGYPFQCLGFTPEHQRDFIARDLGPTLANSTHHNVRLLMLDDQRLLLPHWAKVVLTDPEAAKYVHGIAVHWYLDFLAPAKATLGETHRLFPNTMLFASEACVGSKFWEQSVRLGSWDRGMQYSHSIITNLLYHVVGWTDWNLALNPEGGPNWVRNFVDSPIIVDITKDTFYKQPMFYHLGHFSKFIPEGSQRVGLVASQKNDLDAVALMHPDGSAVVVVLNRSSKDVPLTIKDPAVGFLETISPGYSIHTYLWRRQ
Glucocorticoid receptor (Homo sapiens), sequence (P04150 whole entry, looked up, the tested form may be a part): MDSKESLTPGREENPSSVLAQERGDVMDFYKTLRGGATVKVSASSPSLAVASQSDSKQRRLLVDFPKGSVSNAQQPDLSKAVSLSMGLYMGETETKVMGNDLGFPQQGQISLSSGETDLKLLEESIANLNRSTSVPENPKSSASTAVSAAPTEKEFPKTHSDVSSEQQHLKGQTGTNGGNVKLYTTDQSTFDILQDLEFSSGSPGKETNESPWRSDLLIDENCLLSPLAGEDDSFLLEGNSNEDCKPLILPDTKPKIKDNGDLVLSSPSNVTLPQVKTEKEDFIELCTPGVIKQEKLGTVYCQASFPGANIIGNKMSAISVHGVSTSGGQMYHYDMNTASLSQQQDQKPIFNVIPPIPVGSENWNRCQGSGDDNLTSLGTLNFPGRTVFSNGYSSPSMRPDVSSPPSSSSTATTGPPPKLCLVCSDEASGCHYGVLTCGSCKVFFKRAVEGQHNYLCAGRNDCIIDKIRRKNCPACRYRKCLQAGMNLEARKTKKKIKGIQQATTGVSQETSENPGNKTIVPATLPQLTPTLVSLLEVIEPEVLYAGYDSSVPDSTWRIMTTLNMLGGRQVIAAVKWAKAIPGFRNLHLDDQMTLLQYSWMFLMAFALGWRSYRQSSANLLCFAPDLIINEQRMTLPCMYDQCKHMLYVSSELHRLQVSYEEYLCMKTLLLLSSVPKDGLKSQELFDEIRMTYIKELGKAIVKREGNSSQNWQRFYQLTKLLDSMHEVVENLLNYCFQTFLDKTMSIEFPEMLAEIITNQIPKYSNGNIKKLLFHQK
Cytochrome P450 1A2 (Homo sapiens), sequence (P05177 whole entry, looked up): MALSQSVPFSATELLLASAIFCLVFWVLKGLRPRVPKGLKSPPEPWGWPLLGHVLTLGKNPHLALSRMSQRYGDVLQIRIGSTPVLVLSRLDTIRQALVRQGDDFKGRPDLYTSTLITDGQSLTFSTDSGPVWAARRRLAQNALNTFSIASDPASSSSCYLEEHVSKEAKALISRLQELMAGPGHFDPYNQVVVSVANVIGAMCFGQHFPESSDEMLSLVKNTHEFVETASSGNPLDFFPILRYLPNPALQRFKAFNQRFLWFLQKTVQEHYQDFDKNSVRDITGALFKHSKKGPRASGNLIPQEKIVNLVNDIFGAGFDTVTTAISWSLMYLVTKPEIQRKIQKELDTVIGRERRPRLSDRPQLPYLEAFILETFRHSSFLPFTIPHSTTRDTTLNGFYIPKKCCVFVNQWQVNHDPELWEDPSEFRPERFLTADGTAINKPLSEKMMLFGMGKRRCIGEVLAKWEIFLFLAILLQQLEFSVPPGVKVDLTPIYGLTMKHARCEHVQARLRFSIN
Ubiquitin carboxyl-terminal hydrolase 1 (Homo sapiens), sequence (O94782 whole entry, looked up): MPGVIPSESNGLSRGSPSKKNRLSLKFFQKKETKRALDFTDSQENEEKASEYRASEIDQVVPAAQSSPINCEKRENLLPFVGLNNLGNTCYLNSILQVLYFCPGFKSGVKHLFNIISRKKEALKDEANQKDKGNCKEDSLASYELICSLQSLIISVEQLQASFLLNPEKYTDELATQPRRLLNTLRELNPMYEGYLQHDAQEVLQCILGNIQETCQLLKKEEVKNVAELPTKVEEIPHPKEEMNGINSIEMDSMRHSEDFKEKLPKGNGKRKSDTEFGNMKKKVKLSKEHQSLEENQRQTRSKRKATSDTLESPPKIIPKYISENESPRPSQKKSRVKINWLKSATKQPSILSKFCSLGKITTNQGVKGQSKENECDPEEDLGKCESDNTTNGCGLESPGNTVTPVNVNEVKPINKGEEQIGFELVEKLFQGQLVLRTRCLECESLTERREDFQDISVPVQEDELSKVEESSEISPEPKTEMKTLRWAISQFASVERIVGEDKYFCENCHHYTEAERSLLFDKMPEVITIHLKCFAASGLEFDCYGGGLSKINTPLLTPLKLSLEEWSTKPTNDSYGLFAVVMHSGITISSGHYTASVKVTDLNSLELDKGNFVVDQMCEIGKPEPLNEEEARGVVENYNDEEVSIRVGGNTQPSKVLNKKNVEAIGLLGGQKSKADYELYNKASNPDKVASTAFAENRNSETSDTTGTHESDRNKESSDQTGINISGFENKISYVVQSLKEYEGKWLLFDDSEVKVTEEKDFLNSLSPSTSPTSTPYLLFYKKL
Cytochrome P450 3A4 (Homo sapiens), sequence (P08684 whole entry, looked up): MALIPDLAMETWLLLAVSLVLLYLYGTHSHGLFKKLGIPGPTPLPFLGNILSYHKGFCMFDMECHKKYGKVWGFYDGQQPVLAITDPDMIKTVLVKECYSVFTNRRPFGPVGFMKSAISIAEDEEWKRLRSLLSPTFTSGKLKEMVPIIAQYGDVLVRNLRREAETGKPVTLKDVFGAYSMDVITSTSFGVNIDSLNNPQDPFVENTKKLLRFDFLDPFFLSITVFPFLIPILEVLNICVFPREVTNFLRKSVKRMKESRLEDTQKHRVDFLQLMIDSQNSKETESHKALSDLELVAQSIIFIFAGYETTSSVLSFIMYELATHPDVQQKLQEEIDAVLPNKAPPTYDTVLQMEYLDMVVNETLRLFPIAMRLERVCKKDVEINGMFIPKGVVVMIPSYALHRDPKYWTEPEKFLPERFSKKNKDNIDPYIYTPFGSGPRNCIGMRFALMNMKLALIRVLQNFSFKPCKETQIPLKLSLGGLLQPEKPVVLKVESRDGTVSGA
3',5'-cyclic-AMP phosphodiesterase 4B (Homo sapiens), sequence (Q07343 whole entry, looked up): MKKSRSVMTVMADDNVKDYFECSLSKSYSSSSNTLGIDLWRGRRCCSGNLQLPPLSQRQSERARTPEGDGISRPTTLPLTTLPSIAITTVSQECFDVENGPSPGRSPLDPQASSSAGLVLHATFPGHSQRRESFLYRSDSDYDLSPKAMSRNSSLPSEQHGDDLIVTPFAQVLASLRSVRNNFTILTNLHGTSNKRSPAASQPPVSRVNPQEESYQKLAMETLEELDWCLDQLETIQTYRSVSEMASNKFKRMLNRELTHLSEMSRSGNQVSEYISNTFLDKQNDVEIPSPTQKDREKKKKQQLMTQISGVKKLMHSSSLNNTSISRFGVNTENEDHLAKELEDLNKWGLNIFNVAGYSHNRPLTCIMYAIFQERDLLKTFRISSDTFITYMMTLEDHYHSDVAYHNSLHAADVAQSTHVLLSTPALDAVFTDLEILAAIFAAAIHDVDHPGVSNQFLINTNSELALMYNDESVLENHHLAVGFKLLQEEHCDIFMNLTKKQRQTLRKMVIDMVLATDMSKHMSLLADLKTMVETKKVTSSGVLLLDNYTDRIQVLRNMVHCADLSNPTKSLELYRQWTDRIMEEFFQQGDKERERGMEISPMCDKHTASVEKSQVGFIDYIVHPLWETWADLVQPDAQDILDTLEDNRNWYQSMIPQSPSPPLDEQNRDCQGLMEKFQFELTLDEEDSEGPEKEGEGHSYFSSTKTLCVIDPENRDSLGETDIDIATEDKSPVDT
Cytochrome P450 2D6 (Homo sapiens), sequence (P10635 whole entry, looked up): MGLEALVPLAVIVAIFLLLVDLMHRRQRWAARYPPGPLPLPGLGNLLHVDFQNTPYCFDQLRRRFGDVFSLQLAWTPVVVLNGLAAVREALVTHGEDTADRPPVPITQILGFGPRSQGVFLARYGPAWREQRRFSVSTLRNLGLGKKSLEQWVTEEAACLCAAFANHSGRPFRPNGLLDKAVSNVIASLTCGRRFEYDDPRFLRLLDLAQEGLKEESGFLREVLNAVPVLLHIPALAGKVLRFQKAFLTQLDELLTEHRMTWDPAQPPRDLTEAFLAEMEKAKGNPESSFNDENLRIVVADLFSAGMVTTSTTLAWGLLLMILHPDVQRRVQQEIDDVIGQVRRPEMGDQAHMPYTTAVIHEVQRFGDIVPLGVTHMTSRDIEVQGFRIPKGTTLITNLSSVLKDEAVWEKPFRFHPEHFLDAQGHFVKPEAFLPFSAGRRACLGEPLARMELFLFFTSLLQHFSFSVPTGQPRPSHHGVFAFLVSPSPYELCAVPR
Dual specificity protein kinase CLK4 (Homo sapiens), sequence (Q9HAZ1 whole entry, looked up): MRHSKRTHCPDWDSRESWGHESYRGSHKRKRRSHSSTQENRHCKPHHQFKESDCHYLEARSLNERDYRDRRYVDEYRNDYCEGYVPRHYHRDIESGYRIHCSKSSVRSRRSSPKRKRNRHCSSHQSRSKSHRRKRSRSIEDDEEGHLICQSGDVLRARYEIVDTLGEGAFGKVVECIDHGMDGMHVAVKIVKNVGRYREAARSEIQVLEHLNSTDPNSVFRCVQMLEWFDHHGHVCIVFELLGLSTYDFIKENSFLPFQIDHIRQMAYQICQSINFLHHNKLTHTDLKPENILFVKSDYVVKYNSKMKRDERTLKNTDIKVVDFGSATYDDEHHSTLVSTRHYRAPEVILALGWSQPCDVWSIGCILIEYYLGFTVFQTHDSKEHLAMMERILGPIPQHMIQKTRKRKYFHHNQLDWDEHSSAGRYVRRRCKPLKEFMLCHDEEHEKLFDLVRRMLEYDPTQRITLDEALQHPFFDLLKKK

As to `c1cncc(-c2ccc3ncnc(N4CCNCC4)c3c2)c1`, the Potency in experiment [1] is greater than 11.4 µM; in [3], 1.26 µM (active); in [6], greater than 46 µM; in experiment [7], greater than 46 µM. Further, the activity change, negative = inhibition is 8.97% in [2] and 26.4% in experiment [4]. In addition, the activity, negative = inhibition in [5] was 0.928%. Besides, the Potency result in experiment [8], in [9], in experiment [10], in experiment [11] and in [12] was “inactive” in each case. Also, in experiment [13], the result was inactive.

`CN(C)Cc1ccccc1-c1nccc(NC2CC2)n1`: the Potency in experiment [1] was greater than 11.4 µM; in experiment [3], 1.58 µM (active); in experiment [6] it was greater than 46 µM; in experiment [7] it was greater than 46 µM; in experiment [14], 0.631 µM (active). Moreover, the activity change, negative = inhibition in [2] is -4.26%; in experiment [4], 1.25%. Besides, the activity, negative = inhibition in experiment [5] was 5.09%. Further, the Potency entry in [8], in [9], in experiment [10] and in experiment [12] was “inactive” each time. In experiment [13], the result was inactive.

With `COc1ccc2[nH]cc(CCNc3ccnc(-c4ccccc4C)n3)c2c1`, the activity change, negative = inhibition was -8.02% in [2] and 8.54% in experiment [4]. The Potency in [3] was 0.316 µM (active); in experiment [6], greater than 46 µM; in experiment [7], greater than 46 µM; in [15] it was 3.16 µM (active); in experiment [14], 2.51 µM (active); in [16], 2.51 µM (active). Also, the activity, negative = inhibition in experiment [5] was -1.84%. In addition, the Potency entry in [8], in experiment [9], in experiment [10], in [17] and in [12] was “inactive” throughout. In experiment [13], the outcome was inactive.

As to `O=c1c(CCc2ccccc2)nc2cnc(N3CCOCC3)nc2n1Cc1ccc(F)cc1`, the Potency in [1] was greater than 11.4 µM; in experiment [3], 10 µM (active); in [6], greater than 9.22 µM; in [7], greater than 46 µM. For the same compound, the activity change, negative = inhibition in experiment [2] was -10.7%; in [4] it was -2.42%. Further, the activity, negative = inhibition in experiment [5] is 17.6%. In experiment [8], the Potency entry is “inactive”. In [13], the result was inactive.

`CN(C)C(=O)c1ccc(-c2cncnc2NCCN2CCOCC2)cc1`: the Potency was greater than 11.4 µM in [1], greater than 46 µM in experiment [6] and greater than 46 µM in [7]. Further, the activity change, negative = inhibition in experiment [2] is -0.958%; in experiment [4] it was -6.2%. Further, the Potency result in [3], in experiment [8], in experiment [9], in experiment [10], in experiment [11] and in [12] was “inactive” in each case. The activity, negative = inhibition in experiment [5] was 0.853%. Besides, in [13], the outcome was inactive.
